# Reference: PubChem BioAssay (Tox21)
# Calls of active or inactive are those of the source. Calls come from the whole dose curve; as a rule, active = well fitted curve in the direction sought with a large enough effect in the repeat runs; inconclusive = weak or mixed curves; inactive = flat fitted curve, though single readings scatter.
# Assay: qHTS assay to test for compound auto fluorescence at 460 nm (blue) in HEK293 cells (AID 720678)
# Settings: blue autofluorescence 405/460 nm; series mostly up to 91.3 µM; fluorescence, % of triamterene: at the top concentration
# Excerpt: National Center for Advancing Translational Sciences [NCATS]
# NIH Chemical Genomics Center [NCGC]
# U.S. Environmental Protection Agency [EPA]
# National Institutes of Environmental Health Sciences [NIEHS]
# National Toxicology Program [NTP]
# U.S. Food and Drug Administration [FDA]
# Compound auto fluorescence often interferes with screening of the compound library against various biological targets and signaling pathways. Some of these compounds may have fluorophoric properties. Such properties may interfere with the assay outputs resulting in false positives and/or negatives. To decrease such complications and ensure the compound activities are relevant in terms of biological response, the Tox21 10K compound library was screened for auto fluorescence.
# From the fluorophores used as reporter signals in our screening assays, the auto fluorescence equivalencies of compounds against three fluorophores have been evaluated: Triamterene, Fluorescein and Rose Bengal sodium for blue, green and red fluorescence, respectively. The fluorescence intensities were measured using Excitation/Emission wavelengths at 405/460nm, 485/535nm and 540/590nm for blue, green and red labels, respectively. This assay includes the blue fluorescence data.
# Tox21 Assay Protocol Summary:
# 2,000 HEK293 cells in 5 uL of culture medium containing 10% dialyzed FBS per well were dispensed into black wall/clear bottom 1536-well plates using a Multidrop Combi Dispenser (Thermo Scientific). The assay plates were incubated for 4-5 hr at 37C to allow cell attachment to the well bottom, followed by the transfer of 23 nL compound or DMSO vehicle by a pintool work station (Kalypsys, San Diego, CA). After the assay plates were incubated overnight at 37C and 5% CO2, fluorescence intensities in the assay plates were measured by an Envision (PerkinElmer, Shelton, CT) plate reader using three labels for measuring blue, green and red fluorescence at […] 460, 535 and 590nm respectively.
# % is set by controls: 0 for no effect and ±100 for the full control effect.
SMILES,"fluorescence, % of triamterene",outcome
C[N+]1(C)CCCC(OC(=O)C(O)(c2ccccc2)c2ccccc2)C1 (stereo not given),0.0818% [at 18.6 µM] (inactive),
CCC(C(=O)NC(=O)NC(C)=O)c1ccccc1 (stereo not given),0.0118% [at 46 µM] (inactive),
CCCCCCCCCCCCCCC(=O)O,0.0603% (inactive),
CCCOC(=O)CC,0.0168% (inactive),
CCOc1ccc2nc(S(N)(=O)=O)sc2c1,-0.212% [at 46 µM] (inactive),
O=C1NC(=O)C2CC=CCC12 (stereo not given),0.39% (inactive),
O=S(=O)(O)c1cccc2ccccc12,-0.134% (inactive),
Cc1ncc(COP(=O)(O)O)c(C=O)c1O,0.286% [at 46 µM] (inactive),
CN1CC(=O)N/C1=N/C(=O)Nc1cccc(Cl)c1,,inactive
c1ccc(CCc2ccccc2)cc1,0.115% (inactive),
CC(=O)NC(=O)c1ccccc1O,1.23% [at 46 µM] (inactive),
CC(C)CC(C)(N)C#N (stereo not given),-0.0397% [at 95.7 µM] (inactive),
CC(C)NNC(=O)c1ccncc1,0.203% [at 46 µM] (inactive),
Cc1cccc(C)c1NC(=O)CC12CCCN1CCC2,-0.162% [at 46 µM] (inactive),
C[C@H]1[C@H](NC(=O)/C(=N/OC(C)(C)C(=O)O)c2csc(N)n2)C(=O)N1S(=O)(=O)O (stereo in doubt),0.218% [at 18.6 µM] (inactive),
CC(=O)Oc1cccc(C)c1,-0.0287% [at 46 µM] (inactive),
CCN[C@@H]1C[C@H](N)[C@@H](OC2OC(CN)=CCC2N)[C@H](O)[C@H]1O[C@H]1OC[C@](C)(O)[C@H](NC)[C@H]1O (stereo not given in full),-0.225% [at 46 µM] (inactive),
O=C(O)CC(C(=O)O)S(=O)(=O)O (stereo not given),-0.0313% (inactive),
CCCO[Si](OCCC)(OCCC)OCCC,-0.0942% (inactive),
C[N+]1(C)[C@@H]2CC(OC(=O)[C@H](CO)c3ccccc3)C[C@H]1[C@@H]1O[C@@H]12 (stereo not given in full),-0.416% [at 46 µM] (inactive),

SMILES,"fluorescence, % of triamterene",outcome
CCCCc1ccc2c(n1)[C@@H](c1ccc(OC)cc1C[C@H](C)C(=O)O)[C@H](C(=O)O)[C@H]2c1ccc2c(c1)OCO2,-0.145% (inactive),
CC(C)(C)C(=O)c1ccccc1,0.0068% (inactive),
COc1cc(C(=O)OC(COCCC(C)C)CN2CCOCC2)cc(OC)c1OC (stereo not given),-0.0356% [at 46 µM] (inactive),
CCN(CC#N)c1cccc(C)c1,-0.121% (inactive),
CCCCCC(C)N (stereo not given),0.025% [at 46 µM] (inactive),
COc1cc(C)nc(-n2nc(C)cc2OC)n1,0.0208% [at 18.6 µM] (inactive),
CCCc1nn(C)c2c(=O)[nH]c(-c3cc(S(=O)(=O)N4CCN(C)CC4)ccc3OCC)nc12,-0.0521% [at 46 µM] (inactive),
CC(COc1ccccc1)NN (stereo not given),0.0123% [at 46 µM] (inactive),
C[C@@H]1CCC[C@H](C)N1,0.0181% [at 18.6 µM] (inactive),
CC1CCC(CO)CC1 (stereo not given),-0.0086% [at 95.7 µM] (inactive),
CCCCCCCCCCCCSC,-0.158% (inactive),
Nc1ccn([C@@H]2O[C@H](CO)[C@@H](O)[C@@H]2O)c(=O)n1,-0.0283% (inactive),
O=C(c1ccccc1O)c1ccccc1O,-0.0598% (inactive),
Clc1cc(Cl)cc(Cl)c1,-0.258% (inactive),
CC(=O)OCC(=O)[C@@]1(O)[C@H](C)C[C@H]2[C@@H]3CCC4=CC(=O)C=C[C@]4(C)[C@@]3(F)[C@@H](O)C[C@@]21C,,inactive
NO,-0.0553% [at 95.7 µM] (inactive),
COC(=O)Nc1ccc(Cl)c(Cl)c1,-0.0797% (inactive),
CCO[Si](OCC)(OCC)c1ccccc1,-0.0914% (inactive),
CO[Si](C)(OC)c1ccccc1,-0.0475% (inactive),
Cc1cc(C)c(N=Nc2c(O)c(S(=O)(=O)O)cc3cc(S(=O)(=O)O)ccc23)cc1C,-0.0938% [at 9.17 µM] (inactive),
